Screens as filed in PubChem.
G9a block: G9a (human) methyltransferase inhibition. Potency, µM (top dose mostly 102 µM), most hits filed as inhibitors. 350,000 compounds, 8.8% hits. AID 504332. G9a H3K9 monomethylation, AlphaScreen, 2 h; note: nearly all actives have a fitted effect of over 75% in size
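Compounds were preincubated with 20 nM G9a for 15 min, after which biotinylated H3K9 peptide (500 nM) and SAM (20 uM) started a 2 h room-temperature reaction. Monomethylated product was quantified by antibody-based AlphaScreen chemiluminescence.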
Sfp PPTase inh: Sfp phosphopantetheinyl transferase inhibition. Q9F4F7. Biochemical Sfp PPTase activity, qHTS. Potency, µM, usual class: inhibitors. 310,000 compounds, 3.5% hits. AID 1490;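 note: the enzyme is Sfp with the accession as filed and its product quenches rhodamine fluorescence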
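Fluorescence-quenching assay: 15 nM Sfp-PPTase preincubated 15 min at room temperature with compound, then 5 uM rhodamine-CoA and 12.5 uM BHQ-2-labelled YbbR peptide added. Fluorescence (ex 525/em 598 nm) read at start and after 30 min; difference gives rate.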
BAZ2B inh: BAZ2B (human) inhibition. 360,000 compounds, 4.4% hits. Potency, µM (series often up to 114 µM), hits mostly inhibitors. AlphaScreen BAZ2B-H3K14Ac peptide displacement. Q9UIF8; note: nearly all actives have a fitted effect of over 60% in size
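Compounds, titrated to a top concentration of 110 uM, were incubated 30 min at room temperature with preformed BAZ2B/acetyl-K14 H3 peptide complex (50 nM each). Proximity signal was measured by AlphaScreen after 20 min with beads.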
HP1b binding inh: inhibitors of HP1-beta chromodomain binding to methylated histone tails; P83916; 390,000 compounds, 0.56% hits; Potency, µM (highest dose often 114 µM), usual class: inhibitors; AlphaScreen HP1-beta / biotin-H3K9me3 peptide binding; note: nearly all actives have a fitted effect of over 70% in size
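HP1-beta protein (50 nM final) preincubated 30 min at room temperature with biotinylated H3(1-18)K9me3 peptide (50 nM) in PBS pH 7.4, 0.01% Tween-20, then compound added for 30 min. AlphaScreen streptavidin donor/nickel chelate acceptor beads (10 ug/mL final), 30 min dark, luminescence read.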
JMJD2A Tudor inh: JMJD2A Tudor domain (human) inhibition | 390,000 compounds, 4.4% hits | AID 504339 | Potency, µM (doses to about 114 µM), hits mostly inhibitors | AlphaScreen JMJD2A-Tudor / H3K4me3 peptide binding | O75164; note: nearly all actives have a fitted effect of over 50% in size
Each line names hits and unclear results; the compound was inactive in the other large screens; ! = not confirmed by another sample. Compounds with a hit are over-represented: about 12% of the library has one in this group of screens. Calls come from the whole dose curve; as a rule, active = well fitted curve in the direction sought with a large enough effect; inconclusive = small, poorly fitted or top-dose-only effect, or another doubt; inactive = no such curve, though single readings can be large; an effect the other way counts as inactive or inconclusive.

CC(=O)Nc1ccc(S(=O)(=O)Nc2nnc(Cc3ccc(Cl)cc3)s2)cc1	G9a block 22.4µM, Sfp PPTase inh inconclusive
O=C(OCC(=O)N1CCN(C(=O)c2ccco2)CC1)c1cc(-c2cccc(Br)c2)nc2ccccc12	G9a block 14µM
C=CCC(NCc1ccccc1)c1ccc(OC)cc1 (stereo not given)	none (no result: G9a block)
Cc1ccc(C(OCC(O)CNC(C)c2ccccc2)c2ccccc2)cc1 (stereo not given)	G9a block 8.9µM, BAZ2B inh 40µM, HP1b binding inh inconclusive, JMJD2A Tudor inh 1.3µM
O=C(c1cc2ccccc2cc1O)N1CCCC1	none
CC1CCCN(S(=O)(=O)c2ccc(S(=O)(=O)NC(C)c3cccs3)cc2)C1 (stereo not given)	G9a block 39.8µM
O=C(O)C1=C[C@@H](C2CC2)C[C@@H](OCCCCO)O1	none (no result: G9a block, Sfp PPTase inh, BAZ2B inh)
CC(=O)c1ccccc1OCCOCCOc1ccccc1C(C)=O	none
O=C(C1CCCO1)N1CCN(C(c2ccccc2)c2ccccc2)CC1 (stereo not given)	G9a block 8.91µM
O=C(NNC(=S)Nc1cccc(Cl)c1)c1ccccc1	G9a block 35µM
CN(C)S(=O)(=O)c1cccc(C(=O)OCC(=O)Nc2ccccc2OC(F)F)c1	HP1b binding inh inconclusive, JMJD2A Tudor inh 79µM
N#CCC(=O)Nc1ccc(C(=O)OCC(=O)N=c2sccn2Cc2ccccc2Cl)cc1	none (no result: Sfp PPTase inh)
CCn1ccnc1CN(C)C(=O)c1cc(COc2ccc(OC)c3ccccc23)on1	HP1b binding inh inconclusive, JMJD2A Tudor inh 50µM
Cc1ccccc1OCc1nc(-c2ccc(Br)o2)no1	G9a block 79.4µM, BAZ2B inh inconclusive
COc1ccc(OC)c(C2C(C(=O)c3cc4ccccc4o3)=C(O)C(=O)N2c2cc(C)on2)c1 (stereo not given)	G9a block inconclusive
O=C1O[C@H](CO)[C@@H](O)[C@H](O)[C@H]1O	none (no result: G9a block, Sfp PPTase inh, BAZ2B inh)
O=C1c2ccccc2-c2onc3c(NCCO)cc(NC4CCCCC4)c1c23	G9a block 2.2µM, BAZ2B inh 3.5µM, HP1b binding inh inconclusive, JMJD2A Tudor inh 7.9µM (no result: Sfp PPTase inh)
CCOC(=O)C1=C(C)NC(=O)C(C(N)=O)C12CCCC2 (stereo not given)	none
O=C(CCSc1nc(-c2ccco2)cc(C(F)(F)F)n1)N1CCCc2ccccc21	G9a block 16µM
CCCC(=O)Nc1c2c(nn1-c1ccc([N+](=O)[O-])cc1)CS(=O)(=O)C2	none
COc1ccccc1-c1nc(S(=O)(=O)c2ccc(Cl)cc2)c(N2CCCCCC2)o1	G9a block inconclusive (no result: Sfp PPTase inh)
COc1ccccc1Nc1nc(-c2sc(NC(=O)c3ccccc3)nc2C)cs1	G9a block inconclusive, JMJD2A Tudor inh inconclusive
O=C(O)CCn1cc(/C=C2/NC(=S)N(c3ccccc3)C2=O)c(-c2ccccc2)n1	G9a block 22µM, JMJD2A Tudor inh inconclusive
O=S(=O)(NCc1ccccc1)c1cccc2cccnc12	none
C/C(CC(=O)N1CCN(C=O)CC1)=N\NC(=O)c1cc2ccccc2cc1O	G9a block inconclusive
Cc1cc(NCc2ccncc2)ccc1Br	Sfp PPTase inh 79µM, BAZ2B inh 50µM, HP1b binding inh inconclusive, JMJD2A Tudor inh 18µM (no result: G9a block)
CC(NC(=O)c1ccc(OC2CCN(Cc3ccccn3)CC2)cc1)c1ccccc1 (stereo not given)	G9a block inconclusive, BAZ2B inh inconclusive
CNCCCCOc1ccc(C(C)(C)C)cc1Cl	G9a block 14.1µM, BAZ2B inh inconclusive, HP1b binding inh inconclusive, JMJD2A Tudor inh 5.62µM
COc1ccc(S(=O)(=O)N2CCN(C3CCCC(C)C3)CC2)cc1 (stereo not given)	G9a block 7.08µM, BAZ2B inh 17.8µM, HP1b binding inh 44.7µM, JMJD2A Tudor inh 1.26µM
N#Cc1c(C#N)c(SSc2c(C#N)c(C#N)c(N)n2-c2ccccc2)n(-c2ccccc2)c1N	HP1b binding inh inconclusive, JMJD2A Tudor inh 0.79µM (no result: G9a block, Sfp PPTase inh, BAZ2B inh)
COc1cccc(CC(=O)Nc2ccc3c(c2)OC2(CCCC2)O3)c1	BAZ2B inh inconclusive, JMJD2A Tudor inh inconclusive (no result: Sfp PPTase inh)
COc1ccc2[nH]c3c(N4CCC(O)(c5cccc(C(F)(F)F)c5)CC4)ncnc3c2c1	none
CCCCc1nn2c(=O)cc(CN(CC)c3ccccc3)nc2s1	none (no result: Sfp PPTase inh)
CC(C)N(C(=O)CSc1nnc(Cn2nnc3ccccc32)n1C)C(C)C	none
CCOC(=O)CSc1nc(N)c(C#N)c(-c2ccc(OC)cc2)c1C#N	G9a block 50µM
O=C(Nc1ccc(-c2nc3ccccc3o2)c(O)c1)c1cc(-n2cnnc2)ccc1Cl	none
